Laboratory results published in PubChem BioAssay (NCI).
The panel holds about 79,000 compounds, 15% with a hit somewhere; the sample as a whole holds those more often. Active and inactive are the calls of the source. Rule as the data show it: active = growth inhibition above about 70%; inactive = the rest.

Legend:
[1] = NCI Yeast Anticancer Drug Screen. Data for the rad52 strain (AID 147);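 also: 0% = growth of vehicle-treated control cultures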; conditions: S. cerevisiae rad52 mutant growth inhibition, active compounds read high
Procedure, shortened: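 Screen used a yeast mutant impaired in DNA repair. After compound exposure, growth was measured. Values reflect inhibition compared with vehicle-treated cells.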

[2] = NCI Yeast Anticancer Drug Screen. Data for the wt1 strain (AID 149);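 also: 0% = growth of vehicle-treated wt1 cultures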; conditions: S. cerevisiae wt1 strain (SPY 50644) growth inhibition, active compounds read high
Procedure, shortened: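 Each compound is tested on wt1 yeast and the loss of growth versus vehicle gives the inhibition value.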

[3] = NCI Yeast Anticancer Drug Screen. Data for the rad50EPP+ strain (AID 151);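 also: 0% = growth of vehicle-treated control cultures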; conditions: S. cerevisiae rad50 mutant strain, active compounds read high
Procedure, shortened: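 Exposing the rad50EPP+ strain to each compound, growth was compared with vehicle-only cultures to give inhibition.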

[4] = NCI Yeast Anticancer Drug Screen. Data for the mgt1 strain (AID 153); conditions: S. cerevisiae mgt1 mutant growth inhibition, active compounds read high
Procedure, shortened: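 Genetically defined yeast (mgt1) treated with compound; inhibition of growth expressed against vehicle-treated controls.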

[5] = NCI Yeast Anticancer Drug Screen. Data for the rad50 strain (AID 155);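 also: 0% = growth of vehicle-only cultures of the same strain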; conditions: S. cerevisiae rad50 strain growth inhibition, active compounds read high
Procedure, shortened: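 Vehicle-treated cultures provide the reference for the growth inhibition reported for compound-exposed, repair-deficient yeast.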

[6] = NCI Yeast Anticancer Drug Screen. Data for the mec2-1 strain (AID 157); conditions: S. cerevisiae mec2-1 strain, active compounds read high
Procedure, shortened: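 Readout is yeast growth inhibition, normalised to vehicle-treated controls, in the mec2-1 strain exposed to compound.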

[7] = NCI Yeast Anticancer Drug Screen. Data for the rad14 strain (AID 159);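 also: 0% = growth of vehicle-treated control cultures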; conditions: S. cerevisiae rad14 strain growth inhibition, active compounds read high
Procedure, shortened: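 Inhibition of growth is reported for a repair-deficient yeast mutant following compound treatment, calculated relative to cultures that received vehicle.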

[8] = NCI Yeast Anticancer Drug Screen. Data for the sgs1 mgt1 strain (AID 161);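 also: 0% = growth of cultures given vehicle only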; conditions: S. cerevisiae sgs1 mgt1 strain, active compounds read high
Procedure, shortened: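 Yeast cells carrying a defined DNA-repair defect were exposed to test compounds. Growth inhibition was measured relative to vehicle-treated controls.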

[9] = NCI Yeast Anticancer Drug Screen. Data for the CLN2oe strain (AID 163);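 also: 0% = growth of vehicle-only control cultures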; conditions: S. cerevisiae CLN2oe strain, active compounds read high
Procedure, shortened: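 Values reflect how much compound exposure reduced yeast growth, referenced to vehicle-exposed cells. Assay organism is a strain with a defined genetic change affecting cell-cycle control.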

[10] = NCI Yeast Anticancer Drug Screen. Data for the cln2 rad14 strain (AID 165);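 also: 0% = growth equal to vehicle treated cultures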; conditions: S. cerevisiae cln2 rad14 strain, active compounds read high
Procedure, shortened: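 Relative to vehicle controls, growth inhibition of compound-treated cln2 rad14 yeast was recorded.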

[11] = NCI Yeast Anticancer Drug Screen. Data for the bub3 strain (AID 167); conditions: S. cerevisiae bub3 mutant strain, active compounds read high
Procedure, shortened: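 Mutant yeast screening strain plus compound; vehicle-treated cultures serve as the 0% inhibition reference.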

[12] = NCI Yeast Anticancer Drug Screen. Data for the wt2 strain (AID 169); conditions: S. cerevisiae wt2 strain growth inhibition, active compounds read high
Procedure, shortened: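 Values express reduction in yeast growth under compound treatment, referenced to vehicle-treated cells.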

[13] = NCI Yeast Anticancer Drug Screen. Data for the sgs1 strain (AID 173);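 also: 0% = growth of vehicle-only control cultures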; conditions: S. cerevisiae sgs1 mutant, active compounds read high
Procedure, shortened: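 Treat defined-mutant yeast with compound; measure growth; calculate inhibition relative to vehicle-treated cells.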

[14] = NCI Yeast Anticancer Drug Screen. Data for the mlh1 rad18 strain (AID 175); conditions: S. cerevisiae mlh1 rad18 strain growth inhibition, active compounds read high
Procedure, shortened: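 Test agents were incubated with a yeast strain of defined genotype (DNA damage repair defect). Inhibition of growth was derived by comparison with vehicle-exposed cultures.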

[15] = NCI Yeast Anticancer Drug Screen. Data for the rad18 strain (AID 177); conditions: S. cerevisiae rad18 mutant growth inhibition, active compounds read high
Procedure, shortened: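 A genetically defined yeast mutant impaired in DNA damage repair was treated with test compounds, then its growth was measured against cultures receiving vehicle alone.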

[16] = at 5.0 µM (retest, dose inferred, filed as 0.5)
[17] = at 50.0 µM (retest, dose inferred, filed as 5.0)

Measured: growth inhibition

Oc1ccc(NCn2c(=S)sc3ccccc32)cc1
inactive: [1]; at 1.2 µM -1% | [1]; at 3.7 µM -10% | [1]; at 11.0 µM -7% | [1]; at 33.0 µM 38% | [2]; at 1.2 µM -24% | [2]; at 3.7 µM -17% | [2]; at 11.0 µM -16% | [2]; at 33.0 µM 29% | [3]; at 1.2 µM -6% | [3]; at 3.7 µM -21% | [3]; at 11.0 µM -25% | [3]; at 33.0 µM -16% | [4]; at 1.2 µM 14% | [4]; at 3.7 µM 17% | [4]; at 11.0 µM 37% | [5]; at 1.2 µM -2% | [5]; at 3.7 µM 12% | [5]; [16] 62% | [5]; at 11.0 µM 5% | [5]; at 33.0 µM 42% | [5]; at 50.0 µM 58.5% | [6]; at 1.2 µM 19% | [6]; at 3.7 µM 27% | [6]; [16] 63% | [6]; at 11.0 µM 26% | [7]; at 1.2 µM -11% | [7]; at 3.7 µM -8% | [7]; at 11.0 µM -6% | [7]; at 33.0 µM 62% | [8]; [16] 2% | [9]; at 1.2 µM -16% | [9]; at 3.7 µM -13% | [9]; at 11.0 µM -32% | [9]; at 33.0 µM 34% | [10]; [16] 58% | [10]; at 50.0 µM 40% | [11]; at 1.2 µM 14% | [11]; at 3.7 µM 32% | [11]; [16] 32% | [11]; at 11.0 µM 26% | [11]; at 33.0 µM 68% | [12]; at 1.2 µM -28% | [12]; at 3.7 µM -14% | [12]; at 11.0 µM -10% | [12]; at 33.0 µM 64% | [13]; at 1.2 µM 4% | [13]; at 3.7 µM 5% | [13]; at 11.0 µM 4% | [13]; at 33.0 µM 69% | [14]; [16] 51% | [14]; at 50.0 µM 63% | [15]; at 1.2 µM -1% | [15]; at 3.7 µM -5% | [15]; at 11.0 µM -11% | [15]; at 33.0 µM 48%
active: [1]; at 100.0 µM 97% | [2]; at 100.0 µM 97% | [3]; at 100.0 µM 82% | [4]; at 33.0 µM 87% | [4]; at 100.0 µM 98% | [5]; [17] 100% | [5]; at 100.0 µM 95% | [6]; at 33.0 µM 84% | [6]; [17] 100% | [6]; at 50.0 µM 73.8% | [6]; at 100.0 µM 99% | [7]; at 100.0 µM 98% | [8]; [17] 99% | [8]; at 50.0 µM 91.2% | [9]; at 100.0 µM 97% | [10]; [17] 98% | [11]; [17] 98% | [11]; at 50.0 µM 73.2% | [11]; at 100.0 µM 98% | [12]; at 100.0 µM 97% | [13]; at 100.0 µM 96% | [14]; [17] 100% | [15]; at 100.0 µM 96%
